Hit rate of the full screen: of about 2,300 compounds, about 790 (34%) were called active. The rule behind the calls is not given here. The list shows a part of the results. Entries with a potency or affinity are not part of this list.

The assay can be described thus: THP-1 cell cytotoxicity, dose response, cytotoxicity control for non-replicating M. tuberculosis project (AID 489025). The settings on record: THP-1 cell viability; series mostly up to 40 µM.
For `O=c1cc(C(F)(F)F)[nH]c2c(C(F)(F)F)cccc12`, the compound was called inactive.

Regarding `CN(C)CCN1C(=O)c2oc3ccccc3c(=O)c2C1c1cccc(Br)c1` (stereo not given), the result was inactive.

As to `O=C(c1cc2ccccc2o1)N1CCN(Cc2ccccc2)CC1`, the outcome was inactive.

Consider `O=C1CCC(=O)N1CNc1ccc(Oc2ccccc2)cc1`, for which the outcome was inactive.

In the case of `COC(=O)CCC(=O)Nc1sc(Cc2ccccc2)c(C)c1C(N)=O`, the compound was classed as inactive.

In the case of `O=C(Nc1sc2c(c1C(=O)O)CCCC2)c1ccc(F)cc1`, the call was inactive.

As to `O=C(c1ccc([N+](=O)[O-])o1)N1CCc2ccccc2C1`, the compound was classed as inactive.

Consider `O=C(CCSc1nnc(-c2ccncc2)o1)Nc1ccc(Cl)cc1`, for which the compound was classed as inactive.

Regarding `CC1(C)CC(=O)c2cc(C(=O)NNc3ccccc3)c(=O)n(-c3ccccc3)c2C1`, the compound was classed as inactive.

With `Cc1c(Cl)cccc1-c1ccc(CNCc2ccccn2)o1`, the compound was classed as inactive.

Regarding `CC(C)(C)CC(=O)NC(=S)NCc1ccco1`, the result was inactive.

On to `O=C(c1cc(F)ccc1F)C1CCCN(Cc2ccc3nonc3c2)C1` (stereo not given), for which the compound was classed as inactive.

For `COCc1[nH]nc2c1C(c1sccc1C)C(C#N)=C(N)O2` (stereo not given), the compound was classed as inactive.

`CCOC(=O)N1CCC(N2CCCC(C(=O)c3ccc4cc(OC)ccc4c3)C2)CC1` (stereo not given): the compound was classed as inactive.

As for `CCOC(=O)CNCCC(=O)c1ccc(Br)cc1`, the call was inactive.

As to `O=C(NCc1cccs1)c1ccc([N+](=O)[O-])cc1`, the result was inactive.

For the compound `O=C(Nc1nccs1)c1ccc2ccccc2c1`, the result was inactive.

On to `CCOC(=O)c1cc(-c2csc(COc3ccc(Cl)cc3)n2)on1`, for which the outcome was inactive.

Take `CC(C)CCC1=NN(C(=O)c2ccco2)C(O)(C(F)(F)F)C1` (stereo not given): the outcome was inactive.

As to `Cc1cc(C(=O)NNc2ccc(Cl)cc2)no1`, the compound was called inactive.

Consider `O=C(NC(=S)NCCc1ccccc1)c1ccccc1`, for which the compound was classed as inactive.

As for `O=C(OCc1ccccn1)c1ccc(COc2ccccc2Cl)o1`, the result was inactive.

Take `Cc1n[nH]c(C)c1CCNC(=O)C1CCC(=O)N(Cc2ccccc2F)C1` (stereo not given): the call was inactive.

Turning to `O=C(Nc1nc2ccccc2n1CCN1CCCC1)C1CCCCC1`, the result was inactive.

With `O=C(Nc1ccc(Cl)cc1)C1CCCC1`, the compound was called inactive.

Turning to `C=CCn1c(NC(=O)c2ccccc2)nc2ccccc21`, the compound was classed as inactive.

Regarding `Cn1c(CNc2ccccc2O)nc2ccccc21`, the outcome was inactive.

For `CCCCSc1nnc(-c2cc(Br)ccc2N)c(=O)[nH]1`, the outcome was inactive.

As for `O=C(c1ccc(Br)o1)N1CCC(Cc2ccccc2)CC1`, the compound was called inactive.

As to `CN1c2ccsc2/C(=N/Nc2ccccc2)CS1(=O)=O`, the outcome was inactive.

With `COC(=O)c1ccc(N2CCN(CCNC(=O)Nc3ccc(OC)cc3)CC2)cc1`, the outcome was inactive.

In the case of `CCc1ccc(N2CCN(CCNC(=O)Nc3ccc(OC)cc3)CC2)cc1`, the compound was called inactive.

Consider `O=C1Nc2cc(C(=O)NCCCN3CCOCC3)ccc2S/C1=C/c1cccc(Cl)c1`, for which the call was inactive.

Regarding `O=C1CC(N2CCSCC2)C(=O)N1CCc1ccccc1` (stereo not given), the outcome was inactive.

On to `CCOC(=O)C(=O)Cc1nc2ccccc2s1`, for which the outcome was inactive.

Consider `Cc1ccc(-c2nnc(COC(=O)c3cccs3)o2)cc1`, for which the result was inactive.

For `O=C(COc1ccc2ccccc2c1)N1CCCC1`, the result was inactive.

Consider `O=C(NCCN1C(=O)S/C(=C\c2ccccc2F)C1=O)C1CCN(S(=O)(=O)c2cccs2)CC1`, for which the call was inactive.

On to `O=C(COC(=O)CCN1C(=O)/C(=C\C=C\c2ccccc2)SC1=S)Nc1cc(F)ccc1F`, for which the compound was called inactive.

As to `O=C(O)CCCCCN1C(=O)/C(=C\c2ccncc2)SC1=S`, the compound was classed as inactive.

For the compound `CCOC(=O)Cn1cc(C#N)c2ccccc21`, the compound was called inactive.

Regarding `CC1CCC/C(=C\Nc2ccc(C(=O)O)c(O)c2)C1=O` (stereo not given), the compound was called inactive.

For `Cc1cccnc1NC(=O)C1COc2ccccc2O1` (stereo not given), the compound was classed as inactive.

With `N=c1oc2ccccc2cc1C(=O)Nc1ccccc1`, the compound was classed as inactive.

As for `Cc1cc(Cl)ccc1N(CC(=O)NCc1ccccc1)S(C)(=O)=O`, the outcome was inactive.

For `CC(=O)c1ccc(NC(=O)c2cc(CC(C)C)on2)cc1`, the compound was classed as inactive.

As for `CN(CCS(=O)(=O)c1ccc(Cl)cc1)Cc1cccnc1`, the compound was classed as inactive.

For the compound `O=C(COc1ccc(Br)cc1)N/N=C1/SCC(=O)N1Cc1ccccc1`, the compound was classed as inactive.

For `O=C(Nc1nnc(COc2ccc(Cl)cc2)s1)c1ccco1`, the result was inactive.

`COC(=O)C(C)Oc1ccc2cc(-c3ccccc3)c(=O)oc2c1` (stereo not given): the call was inactive.

For `COc1ccc(NC(=O)C(=O)NNC(=O)C(C)Oc2ccc(Cl)cc2Cl)cc1` (stereo not given), the result was inactive.

With `O=C(NC(=S)N1CCN(C/C=C/c2ccccc2)CC1)c1ccco1`, the outcome was inactive.

For the compound `C=CCN(CC=C)C(=O)Cc1ccc(F)cc1`, the outcome was inactive.

With `C=C(C)C1Cc2c(C)nn(-c3nc(C)cc(C)n3)c2C1` (stereo not given), the outcome was inactive.

With `CCOC(=O)Cn1c(-c2ccccc2)ccc(C#N)c1=O`, the outcome was inactive.

For the compound `O=C1c2cccc3cc([N+](=O)[O-])cc(c23)C(=O)N1c1ccccc1O`, the compound was called inactive.

`NCCNc1ccc([N+](=O)[O-])c2cccnc12`: the outcome was inactive.

Regarding `O=c1cc(-c2ccccc2Cl)oc2ccc([N+](=O)[O-])c(O)c12`, the compound was called inactive.

Turning to `CC(=O)Nc1ccc(OC(=O)c2ccc(Br)c([N+](=O)[O-])c2)cc1`, the result was inactive.

For `O=[N+]([O-])c1cnc(Nc2ccc(Cl)cn2)c([N+](=O)[O-])c1`, the compound was classed as inactive.

Consider `Cc1ccc(OC(=O)c2sc3ncn(C)c(=O)c3c2C)cc1`, for which the compound was classed as inactive.

As to `CC(C)CN1C(=O)/C(=C(/C#N)C(=O)NC2CCCCC2)c2ccccc21`, the compound was classed as inactive.

Turning to `Cc1ccc(NC(=O)CO/N=C/c2ccccc2C)c(C)c1`, the compound was classed as inactive.

Take `COc1cc2[nH]c(Cl)c([N+](=O)[O-])c2cc1OC`: the call was inactive.

`CCOC(=O)c1csc(COc2ccc(OC)cc2)n1`: the compound was classed as inactive.

For `O=C(NCc1nnc(SC/C=C/c2ccccc2)o1)c1ccco1`, the call was inactive.

Take `O=C(CCNc1cccc(Cl)c1)c1ccco1`: the compound was called inactive.

Take `COC(=O)CCc1nc2c(C#N)c(-c3ccc(Cl)cc3)ccn2n1`: the result was inactive.

For `O=C(CC1CCCC1)OCn1nnc2ccccc2c1=O`, the call was inactive.

For the compound `CCCCCCCCCCn1cc(C(C)=O)c(=O)[nH]c1=O`, the call was inactive.

Take `O=C(N/N=C/c1ccccn1)c1cc([N+](=O)[O-])cc([N+](=O)[O-])c1`: the result was inactive.

Regarding `O=C(O/N=C/c1ccc2c(c1)OCO2)c1ccc([N+](=O)[O-])cc1`, the compound was called inactive.

For the compound `CCOC(=O)COc1ccc2c(=O)c(-c3ccccc3)coc2c1`, the call was inactive.

With `COc1ccc2c([N+](=O)[O-])c(N3CCCC3)[nH]c2c1`, the compound was classed as inactive.

On to `CC(C)(C)NCc1cc(Br)ccc1OC1CCCC1`, for which the compound was called inactive.

On to `CC(C)(C)c1cc(CN2CCN(CCO)CC2)cc(C(C)(C)C)c1O`, for which the result was inactive.

With `CN(C)CCC(=O)N1c2ccccc2Sc2ccc(C(F)(F)F)cc21`, the result was inactive.

Take `O=C(NCC1CCCCC1)c1ccco1`: the outcome was inactive.

Regarding `Brc1c(-c2ccc3c(c2)OCO3)nc2ncccn12`, the result was inactive.

Turning to `CCn1cc(C(=O)O)c(=O)c2cc(F)c(N3CCN(C(=S)NC(=O)c4ccccc4)CC3)cc21`, the result was inactive.

As to `CCCNC(=O)NC(=O)COc1ccc2oc3ccccc3c2c1`, the compound was classed as inactive.

For the compound `CC(C)(C)c1ccc(S(=O)(=O)NNC(=O)c2cc3ccccc3[nH]2)cc1`, the call was inactive.

On to `CCOC(=O)c1ccc(-n2c(CCC(=O)O)ccc2-c2cccs2)cc1`, for which the call was inactive.

In the case of `COc1ccc(C(=O)CCS(=O)(=O)c2ccc(C)cc2)cc1OC`, the compound was called inactive.

For the compound `O=C(COC(=O)c1ccccc1)NCc1cccs1`, the outcome was inactive.

`O=C(COc1ccc2ccccc2c1)Nc1nccs1`: the outcome was inactive.

For `COCCSc1nnc(NC(=O)CCS(=O)(=O)Cc2ccccc2)s1`, the result was inactive.

In the case of `CC(C)Cc1nnc(NC(=O)CCS(=O)(=O)c2ccc(Cl)cc2)s1`, the result was inactive.

Regarding `CCOC(=O)c1csc(NC(=O)COc2ccc(Cl)cc2Cl)n1`, the call was inactive.

In the case of `Cc1ccc(OC(=O)c2ccc(Br)o2)cc1`, the compound was called inactive.

In the case of `CC(=O)NCCOC(=O)Nc1sc(=S)n(C)c1C`, the compound was called inactive.

Turning to `O=C(CCNc1cccc(Cl)c1)c1cccs1`, the compound was classed as inactive.

As to `NC(=S)n1[nH]c(-c2ccc([N+](=O)[O-])cc2)c(N=Nc2ccc(O)cc2)c1=O`, the result was inactive.

With `Cc1ccccc1-n1c(C)cc(/C=N/NC(=O)c2ccncc2)c1C`, the outcome was inactive.

As for `Cc1ccc(/C=N/NC(=O)c2ccncc2)o1`, the call was inactive.

For the compound `Cc1ccc(OCCCCn2ccnc2)c([N+](=O)[O-])c1`, the call was inactive.

With `Cc1cc(OCCCn2ccnc2)ccc1C(C)C`, the call was inactive.

In the case of `Cc1cc(OCc2cc(C(=O)N(C)CCc3cnn(C)c3)no2)cc(C)c1Cl`, the outcome was inactive.

Consider `c1ccc2cc(OCCCn3ccnc3)ccc2c1`, for which the call was inactive.

As to `c1ccc(-c2ccccc2OCCCCn2ccnc2)cc1`, the compound was called inactive.

Turning to `COc1ccc(-c2noc(-c3cc4ccccc4oc3=O)n2)cc1`, the compound was classed as inactive.

With `CCCOc1ccc(N2CC(C(=O)Nc3ccccn3)CC2=O)cc1` (stereo not given), the result was inactive.

As to `O=S(=O)(Nc1nccs1)c1ccc(NCc2cc(Br)cc(Br)c2O)cc1`, the call was inactive.

Take `COCC(=O)Nc1ccccc1NC(C)=O`: the compound was classed as inactive.

For the compound `S=C(Nc1ccc2c(c1)OCO2)Nc1ccc2c(c1)OCO2`, the call was inactive.

With `O=C1CC(Sc2ncccn2)C(=O)N1c1ccccc1C(F)(F)F` (stereo not given), the result was inactive.

On to `CCOc1c(OC(C)=O)ccc(/C=C2\N=C(SCC)SC2=O)c1[N+](=O)[O-]`, for which the compound was called inactive.

As to `Cc1c(C(=O)N(C)C)sc2nc(-c3ccccn3)[nH]c(=O)c12`, the compound was classed as inactive.

As for `CCCCOC(=O)c1ccc(NC(=O)C2CCCO2)cc1` (stereo not given), the compound was classed as inactive.

On to `COCCNC(=O)c1cc2cc(Cl)cc(Cl)c2oc1=O`, for which the compound was classed as inactive.

Turning to `COC(=O)c1cc2c(ccc3ccccc32)oc1=O`, the call was inactive.

As to `C=CCOc1ccc(CNCCO)cc1OCC`, the compound was classed as inactive.

Regarding `O=S(=O)(c1ccc(Cl)c2ccccc12)N1CCCC1`, the compound was called inactive.

Turning to `CN(C(=O)COC(=O)c1ccc([N+](=O)[O-])cc1Cl)C1CCCCC1`, the result was inactive.

As for `N#Cc1cc(N)ccc1-n1cccc1`, the compound was classed as inactive.

As for `Cc1cc(C(=O)N/N=C/c2ccc(OC(=O)c3ccccc3Br)cc2)n[nH]1`, the compound was called inactive.

Consider `Cc1cc2ccccc2n1CCNC(=O)C(C)(C)C`, for which the compound was classed as inactive.

As to `CC(C)OC(=O)C(C)Oc1ccc(C(=O)NCCc2ccccc2)cc1` (stereo not given), the compound was called inactive.

For the compound `CC1CCN(C(=O)COC(=O)c2cc3ccccc3cc2O)CC1`, the compound was called inactive.

For the compound `O=C(CC1CCCCC1)NCc1ccccc1`, the compound was classed as inactive.

(Values after PubChem BioAssay AID489025 (Southern Research Specialized Biocontainment Screening …, 2010).)
